According to PubChem BioAssay:
Values joined by “and” are separate entries in the source; they are usually repeats but may differ in a detail not shown here. Equal values may be shown once. Active and inactive are the calls of the source.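 Rule for the calls, unless noted: active = normalized viability below 100% at a tested concentration; inactive = the rest.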

Tests used:
[1] = stimulators of nuclear beta-catenin in C2C12, primary screen, imaging, WNT3A-conditioned medium, mouse C2C12, NPC library (AID 1117326; in the data active = nuclear beta-catenin stimulation mostly above about 4.2%, no sharp cut-off; inactive = mostly below about 10%); conditions: stronger effect = higher value
[2] = stimulators of insulin release from INS-1E, primary screen, cell-based, 5 mM glucose, NPC library (AID 1117329;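 active = compound raises insulin release from rat beta cells at 5 mM glucose, no numeric limit stated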); conditions: rat INS-1E insulin secretion, at 10 µM, stronger effect = higher value
[3] = growth inhibition of GSK3B-pretreated HCT116 cells – cell-based, CellTiter-Glo, 0.2 to 20 µM (AID 1117336;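 active = compounds lowering colon cancer cell viability after pretreatment blocking the GSK3B kinase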); conditions: HCT116 viability after GSK3B inhibitor, at 20 µM, stronger effect = higher value
[4] = inhibition of endothelial tube formation, primary screen, imaging, VEGF stimulated, CD31 staining, tube area, NPC library (AID 1117340;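 active = compound that reduces growth-factor-driven endothelial tube area in a mixed cell culture, no cutoff stated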); conditions: VEGF-stimulated ADSC/ECFC co-culture, at 10 µM, stronger effect = higher value
[5] = glucagon-like peptide 1 release enhancers, primary assay, NCI-H716 cell line, NPC library (AID 1117341;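 active = compound raises GLP1 secretion from the human gut endocrine cells, with no numeric limit stated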); conditions: NCI-H716 cells, at 10 µM, stronger effect = higher value
[6] = HCT116 colon cancer cell growth inhibition, primary screen, CellTiter-Glo luminescence, NPC library (AID 1117342;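 active = compounds that lower survival of HCT116 colon cancer cells in the luminescence readout, no numeric limit stated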); conditions: at 20 µM (top of the series)
[7] = CellTiter-Glo luminescent readout of SW480 viability loss, NPC library primary (AID 1117343;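 active = compounds that lower viability of the colon cancer cells in the luminescence readout, with no numeric limit stated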); conditions: CellTiter-Glo luminescence; at 20 µM (top of the series) unless noted
[8] = decreased DLD-1 cellular survival, CellTiter-Glo luminescent readout, NPC compound collection, primary HTS (AID 1117346;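 active = compounds that lower survival of DLD-1 colon cancer cells in the luminescence readout, no cutoff given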); conditions: DLD-1 viability, CellTiter-Glo luminescence; at 20 µM (top of the series)
[9] = differential killing of epithelial or mesenchymal cells, primary screen, imaging, PC-3E GFP, TEM4-18 mCherry, co-culture (AID 1345086;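 active = compounds killing one labelled cell type while sparing the other, by normalised counts and ratio limits, not self-fluorescent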;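 for all read-outs here: cells exposed to compound for 72 h before imaging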;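 for red/green cell ratio (normalised): normalised mesenchymal count divided by normalised epithelial count so high means epithelial killing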); conditions: imaging cell counts, at 1 µM; for red/green cell ratio (normalised): actives lie on both sides, counts scaled to control wells, 1 = unselective
[10] = sensitizers of A549 cells to miR-34 induction, primary screen, imaging, A549 dox-inducible miR-34, nuclei and caspase counts (AID 1347080;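 active = compounds whose cell count with miR-34 switched on is under 0.7 times the count with it off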); conditions: A549 miR-34 inducible, Hoechst nuclei count, 48 h
[11] = survival rescue of mitochondrial mutant cells in low glucose, primary screen, MELAS cybrids, Rieske KO mouse fibroblasts, CellTiter-Glo (AID 1508586;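 active = mean z-score across replicates of 1.96 or higher in either the MELAS or the Rieske mutant cell line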;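 note: z relative to plate mean and SD of compound and empty wells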)
[12] = ovarian cancer cell viability with rucaparib, profiling panel, oncology-focused library, rucaparib conditional (AID 1508598); conditions: patient-derived ovarian cancer cells, CellTiter-Glo viability, 144 h, stronger effect = lower value
[13] = molecular target: NAD(+) hydrolase SARM1 (Homo sapiens) (UniProt Q6SZW1); experiment: SARM1 TIR NADase inhibitors, cell lysate, NAD-Glo luminescence (AID 1508614;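 active = compound whose remaining NAD level is above about 45 nM, limit read from the data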;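 note: higher remaining NAD means stronger inhibition of SARM1 NADase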); conditions: SAM-TIR HEK293T lysate NADase, at 1 µM, stronger effect = higher value
[14] = hESC survival regulators, cell-based (AID 493140; call rule not given here;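 note: cells exposed to compounds for four days before counting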); conditions: human embryonic stem cell survival screen; stronger effect = higher value
[15] = liver-stage malaria parasite growth inhibition, primary screen, cell-based, HepG2, luciferase luminescence, HepG2 viability (AID 624349; in the data active = parasite load remaining mostly below about 12%, no sharp cut-off; inactive = mostly above about 10%;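 note: 100% = mean of DMSO negative control wells on the same plate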); conditions: P. berghei liver stage in HepG2, luciferase luminescence, concentration not given here; parasite load remaining: stronger effect = lower value; viability: measured here: HepG2 viability without parasites
[16] = measured here: epithelial PC-3E GFP cell survival
[17] = measured here: mesenchymal TEM4-18 mCherry cell survival
[18] = stronger effect = lower value, cell number ratio, induced over uninduced
[19] = measured here: relative caspase fold change +Dox/-Dox
[20] = measured here: total cells with miR-34 induction, stronger effect = lower value
[21] = measured here: total cells without miR-34 induction
[22] = MELAS cybrid survival, CellTiter-Glo 48 h, stronger effect = higher value
[23] = Rieske KO mouse fibroblast survival, CellTiter-Glo 72 h

Chain of NAD(+) hydrolase SARM1 (Homo sapiens) (Q6SZW1 whole entry, looked up): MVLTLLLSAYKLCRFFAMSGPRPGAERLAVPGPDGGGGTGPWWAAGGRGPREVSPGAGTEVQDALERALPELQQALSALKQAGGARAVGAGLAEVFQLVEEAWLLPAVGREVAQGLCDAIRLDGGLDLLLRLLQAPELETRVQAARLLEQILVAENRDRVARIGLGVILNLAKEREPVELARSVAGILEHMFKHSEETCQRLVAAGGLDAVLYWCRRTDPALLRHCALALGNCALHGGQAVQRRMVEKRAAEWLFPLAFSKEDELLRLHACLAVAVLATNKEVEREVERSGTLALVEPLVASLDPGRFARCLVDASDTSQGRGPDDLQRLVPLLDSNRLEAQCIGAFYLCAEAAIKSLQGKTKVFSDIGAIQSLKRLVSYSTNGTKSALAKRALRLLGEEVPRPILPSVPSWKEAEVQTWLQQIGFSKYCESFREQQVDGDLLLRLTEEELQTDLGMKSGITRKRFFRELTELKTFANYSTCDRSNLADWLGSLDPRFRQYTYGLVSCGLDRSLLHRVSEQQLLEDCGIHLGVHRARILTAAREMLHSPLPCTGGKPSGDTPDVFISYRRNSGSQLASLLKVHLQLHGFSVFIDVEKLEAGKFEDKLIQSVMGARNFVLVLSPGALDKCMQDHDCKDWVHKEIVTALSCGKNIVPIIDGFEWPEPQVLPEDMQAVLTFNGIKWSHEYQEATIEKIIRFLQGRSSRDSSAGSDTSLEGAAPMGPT

Cc1nc(Nc2ncc(C(=O)Nc3c(C)cccc3Cl)s2)cc(N2CCN(CCO)CC2)n1
0.58: normalised cell number [9, 17]
0.654 and 0.731: fold change [10, 19]
inactive: insulin secretion stimulation [2] -0.7% | viability decrease [3] -182% | GLP1 secretion stimulation [5] 2.2% | red/green cell ratio (normalised) [9] 1.54 | fold change [10, 18] 0.896 and 0.9 | viability ([12]; at 0.000305 µM, OCI-C5x cells, with rucaparib 10 µM, 100% = cells with rucaparib alone) 102% | viability ([12]; at 0.000305 µM, OCI-C5x cells, without rucaparib) 117% | viability ([12]; at 0.000305 µM, OCI-P5x cells, with rucaparib 20 µM, 100% = cells with rucaparib alone) 103% | viability ([12]; at 0.00122 µM, OCI-C5x cells, without rucaparib) 114% | viability ([12]; at 0.00488 µM, OCI-C5x cells, with rucaparib 10 µM, 100% = cells with rucaparib alone) 107% | viability ([12]; at 0.00488 µM, OCI-C5x cells, without rucaparib) 108% | remaining NAD [13] 10 nM
65.2%: nuclear beta-catenin stimulation ([1]; stimulation, at 2 µM)
470 and 582: cell count [10, 20]
0.38: normalised cell number [9, 16]
active: nuclear beta-catenin stimulation ([1]; at 10 µM) 69.4% | tube area decrease [4] 62.2% | inhibition of viability [6] 69.7% | viability decrease (inhibition) [7] 87.2% | viability decrease (inhibition) [8] 100% | z-score [11, 22] 4.95 | viability ([12]; at 0.000305 µM, OCI-P5x cells, without rucaparib) 98.9% | viability ([12]; at 0.00122 µM, OCI-C5x cells, with rucaparib 10 µM, 100% = cells with rucaparib alone) 99.9% | viability ([12]; at 0.00122 µM, OCI-P5x cells, with rucaparib 20 µM, 100% = cells with rucaparib alone) 54.8% | viability ([12]; at 0.00122 µM, OCI-P5x cells, without rucaparib) 97.2% | viability ([12]; at 0.00488 µM, OCI-P5x cells, with rucaparib 20 µM, 100% = cells with rucaparib alone) 52.6% | viability ([12]; at 0.00488 µM, OCI-P5x cells, without rucaparib) 81.3% | viability ([12]; at 0.0195 µM, OCI-C5x cells, with rucaparib 10 µM, 100% = cells with rucaparib alone) 77.4% | viability ([12]; at 0.0195 µM, OCI-C5x cells, without rucaparib) 87.9% | viability ([12]; at 0.0195 µM, OCI-P5x cells, with rucaparib 20 µM, 100% = cells with rucaparib alone) 27.3% | viability ([12]; at 0.0195 µM, OCI-P5x cells, without rucaparib) 53.6% | viability ([12]; at 0.0781 µM, OCI-C5x cells, with rucaparib 10 µM, 100% = cells with rucaparib alone) 68.4% | viability ([12]; at 0.0781 µM, OCI-C5x cells, without rucaparib) 72.4% | viability ([12]; at 0.0781 µM, OCI-P5x cells, with rucaparib 20 µM, 100% = cells with rucaparib alone) 17% | viability ([12]; at 0.0781 µM, OCI-P5x cells, without rucaparib) 31.8% | viability ([12]; at 0.313 µM, OCI-C5x cells, with rucaparib 10 µM, 100% = cells with rucaparib alone) 69.2% | viability ([12]; at 0.313 µM, OCI-C5x cells, without rucaparib) 71.6% | viability ([12]; at 0.313 µM, OCI-P5x cells, with rucaparib 20 µM, 100% = cells with rucaparib alone) 17% | viability ([12]; at 0.313 µM, OCI-P5x cells, without rucaparib) 28.4% | viability ([12]; at 1.25 µM, OCI-C5x cells, with rucaparib 10 µM, 100% = cells with rucaparib alone) 66.7% | viability ([12]; at 1.25 µM, OCI-C5x cells, without rucaparib) 71.4% | viability ([12]; at 1.25 µM, OCI-P5x cells, with rucaparib 20 µM, 100% = cells with rucaparib alone) 16.6% | viability ([12]; at 1.25 µM, OCI-P5x cells, without rucaparib) 24.3% | viability ([12]; at 5 µM, OCI-C5x cells, with rucaparib 10 µM, 100% = cells with rucaparib alone) 44.6% | viability ([12]; at 5 µM, OCI-C5x cells, without rucaparib) 51.1% | viability ([12]; at 5 µM, OCI-P5x cells, with rucaparib 20 µM, 100% = cells with rucaparib alone) 2.14% | viability ([12]; at 5 µM, OCI-P5x cells, without rucaparib) 10.5%
-1.77: z-score [11, 23]
524 and 647: cell count [10, 21]

COc1cc2c(c(OC)c1OC)-c1ccc(OC)c(=O)cc1[C@@H](NC(C)=O)CC2
1890 and 1930 and 1700: cell count [10, 20]
-0.272: z-score [11, 23]
1330 and 1630 and 1730: cell count [10, 21]
0.19: normalised cell number [9, 16]
72.6%: nuclear beta-catenin stimulation ([1]; stimulation, at 2 µM)
1.13 and 1.5 and 0.402: fold change [10, 19]
active: nuclear beta-catenin stimulation ([1]; at 10 µM) 77.5% | viability decrease [3] 97.2% | tube area decrease [4] 105% | inhibition of viability [6] 75% | viability decrease (inhibition) [8] 58.2%
inactive: survival [14] 0.333 | insulin secretion stimulation [2] 2.2% | GLP1 secretion stimulation [5] -3.6% | viability decrease (inhibition) [7] 43.3% | red/green cell ratio (normalised) [9] 1.19 | fold change [10, 18] 1.43 and 1.18 and 0.984 | z-score [11, 22] -2.22 | remaining NAD [13] 10 nM
0.23: normalised cell number [9, 17]

OC(CCN1CCCCC1)(c1ccccc1)C1CC2C=CC1C2 (stereo not drawn)
inactive: survival [14] 9.67 | parasite load remaining [15] 61.4% and 36.1% | nuclear beta-catenin stimulation ([1]; at 10 µM) 0.3% | insulin secretion stimulation [2] 4.5% | viability decrease [3] -65.7% | tube area decrease [4] 1.4% | GLP1 secretion stimulation [5] -4% | inhibition of viability [6] 36.4% | viability decrease (inhibition) [7] 39.6% | viability decrease (inhibition) [8] 2.7% | red/green cell ratio (normalised) [9] 0.98 | fold change [10, 18] 1.01 and 0.963 and 0.83 | z-score [11, 22] -0.399 | remaining NAD [13] 10 nM
-0.7%: nuclear beta-catenin stimulation ([1]; stimulation, at 2 µM)
0.122: z-score [11, 23]
0.85: normalised cell number [9, 16]
0.83: normalised cell number [9, 17]
10100 and 7400 and 10600: cell count [10, 20]
9960 and 7680 and 12700: cell count [10, 21]
78.3% and 106%: viability [15]
1.73 and 0.774 and 4.12: fold change [10, 19]
